In PubChem BioAssay AID1159580 (chemical genetic matrix, 2015):
Values joined by “and” are separate entries in the source; they are usually repeats but may differ in a detail not shown here. Identical values can stand only once. Out of some 5,500 compounds screened, about 2,000 (36%) were called active. Another 18% or so got no clear call; they are omitted. No stated cut-off is given here; in the data, active means normalized growth mostly below about 0.91 (no sharp cut-off); inconclusive means no clear call, values can overlap the other calls; inactive means mostly above about 0.92. The list shows a part of the results.

Assay: chemical genetic growth profiling, strain panel (AID 1159580);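 further: tested at 20 µM; growth read once vehicle control cultures reached saturation at 30 °C; 1 = growth at the plate median or of vehicle wells; lower values mean less growth of the strain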
Conditions: growth OD

Measured: normalized growth

CC1=C(/C=C/C(C)=C/C=C/C(C)=C/C(=O)O)C(C)(C)CCC1
active: S. cerevisiae deletion strains, locus YLR262C, strain YPT6 (second series), active compounds read low 0.827 | S. cerevisiae deletion strains, locus YOR083W, strain WHI5, active compounds read low 0.883
inactive: S. cerevisiae deletion strains, locus YJR075W, strain HOC1, active compounds read low 1.01 | S. cerevisiae deletion strains, locus YKL009W, strain mrt4, active compounds read low 0.992 | S. cerevisiae deletion strains, locus YKL068W, active compounds read low 1.02 | S. cerevisiae deletion strains, locus YKL085W, strain MDH1 (second series), active compounds read low 1.02 | S. cerevisiae deletion strains, locus YKL085W, strain MDH1, active compounds read low 1.02 | S. cerevisiae deletion strains, locus YKL160W, strain elf1, active compounds read low 0.93 | S. cerevisiae deletion strains, locus YKL190W, strain CNB1, active compounds read low 1.01 | S. cerevisiae deletion strains, locus YKR001C, strain vps1, active compounds read low 1.02 | S. cerevisiae deletion strains, locus YKR026C, strain gcn3, active compounds read low 1.01 | S. cerevisiae deletion strains, locus YKR091W, strain srl3, active compounds read low 1.01 | S. cerevisiae deletion strains, locus YLL001W, strain dnm1, active compounds read low 0.963 | S. cerevisiae deletion strains, locus YLL026W, active compounds read low 0.996 | S. cerevisiae deletion strains, locus YLL041C, strain sdh2, active compounds read low 1.02 | S. cerevisiae deletion strains, locus YLR027C, strain aat2, active compounds read low 0.966 | S. cerevisiae deletion strains, locus YLR039C, strain RIC1, active compounds read low 0.945 | S. cerevisiae deletion strains, locus YLR058C, strain SHM2, active compounds read low 1.01 | S. cerevisiae deletion strains, locus YLR102C, strain apc9, active compounds read low 1.04 | S. cerevisiae deletion strains, locus YLR113W, strain HOG1, active compounds read low 0.978 | S. cerevisiae deletion strains, locus YLR221C, strain rsa3, active compounds read low 0.982 | S. cerevisiae deletion strains, locus YLR258W, strain gsy2, active compounds read low 0.972 | S. cerevisiae deletion strains, locus YLR262C, strain YPT6, active compounds read low 0.93 | S. cerevisiae deletion strains, locus YLR268W, strain sec22, active compounds read low 1 | S. cerevisiae deletion strains, locus YLR320W, strain mms22, active compounds read low 0.935 | S. cerevisiae deletion strains, locus YLR330W, strain CHS5, active compounds read low 1.01 | S. cerevisiae deletion strains, locus YLR342W, strain FKS1 (second series), active compounds read low 1.02 | S. cerevisiae deletion strains, locus YLR342W, strain FKS1, active compounds read low 0.922 | S. cerevisiae deletion strains, locus YLR357W, strain rsc2, active compounds read low 0.94 | S. cerevisiae deletion strains, locus YLR370C, strain arc18, active compounds read low 0.989 | S. cerevisiae deletion strains, locus YLR371W, strain rom2, active compounds read low 1.03 | S. cerevisiae deletion strains, locus YLR384C, strain iki3, active compounds read low 0.995 | S. cerevisiae deletion strains, locus YLR418C, strain cdc73, active compounds read low 1.05 | S. cerevisiae deletion strains, locus YML016C, strain PPZ1, active compounds read low 1.01 | S. cerevisiae deletion strains, locus YML032C, strain rad52, active compounds read low 1.03 | S. cerevisiae deletion strains, locus YML120C, strain ndi1, active compounds read low 1.01 | S. cerevisiae deletion strains, locus YML124C, strain tub3, active compounds read low 1.03 | S. cerevisiae deletion strains, locus YMR058W, strain fet3, active compounds read low 0.948 | S. cerevisiae deletion strains, locus YMR078C, strain ctf18, active compounds read low 1.04 | S. cerevisiae deletion strains, locus YMR125W, strain sto1, active compounds read low 1 | S. cerevisiae deletion strains, locus YMR129W, active compounds read low 1 | S. cerevisiae deletion strains, locus YMR205C, strain PFK2, active compounds read low 0.965 | S. cerevisiae deletion strains, locus YMR223W, strain ubp8, active compounds read low 1.02 | S. cerevisiae deletion strains, locus YMR231W, strain pep5, active compounds read low 1.01 | S. cerevisiae deletion strains, locus YMR263W, strain SAP30, active compounds read low 1 and 0.999 | S. cerevisiae deletion strains, locus YMR307W, strain GAS1, active compounds read low 1.02 | S. cerevisiae deletion strains, locus YNL067W, strain RPL9B, active compounds read low 1 | S. cerevisiae deletion strains, locus YNL071W, strain lat1, active compounds read low 0.957 | S. cerevisiae deletion strains, locus YNL128W, strain TEP1, active compounds read low 1.02 | S. cerevisiae deletion strains, locus YNL153C, strain GIM3, active compounds read low 1.01 | S. cerevisiae deletion strains, locus YNL175C, strain NOP13, active compounds read low 1.05 | S. cerevisiae deletion strains, locus YNL183C, strain NPR1, active compounds read low 0.905 | S. cerevisiae deletion strains, locus YNL197C, strain WHI3, active compounds read low 1.04 | S. cerevisiae deletion strains, locus YNL209W, strain ssb2, active compounds read low 0.973 | S. cerevisiae deletion strains, locus YNL224C, strain SQS1, active compounds read low 1.03 | S. cerevisiae deletion strains, locus YNL233W, strain BNI4, active compounds read low 1.01 | S. cerevisiae deletion strains, locus YNL248C, strain rpa49, active compounds read low 0.955 | S. cerevisiae deletion strains, locus YNL250W, strain rad50, active compounds read low 1.03 | S. cerevisiae deletion strains, locus YNL271C, strain bni1, active compounds read low 1.03 | S. cerevisiae deletion strains, locus YNL298W, strain CLA4, active compounds read low 1.03 | S. cerevisiae deletion strains, locus YNL307C, strain MCK1, active compounds read low 1.01 | S. cerevisiae deletion strains, locus YNL322C, strain KRE1 (second series), active compounds read low 0.989 | S. cerevisiae deletion strains, locus YNL322C, strain KRE1, active compounds read low 1.01 and 1 | S. cerevisiae deletion strains, locus YNR049C, strain mso1, active compounds read low 1.01 | S. cerevisiae deletion strains, locus YNR052C, strain pop2, active compounds read low 1.04 | S. cerevisiae deletion strains, locus YOL006C, strain TOP1, active compounds read low 1.04 | S. cerevisiae deletion strains, locus YOL012C, strain htz1 1.82 | S. cerevisiae deletion strains, locus YOL147C, strain pex11, active compounds read low 1.03 | S. cerevisiae deletion strains, locus YOR001W, strain rrp6, active compounds read low 0.978 | S. cerevisiae deletion strains, locus YOR061W, strain CKA2, active compounds read low 1.01 | S. cerevisiae deletion strains, locus YOR069W, strain VPS5, active compounds read low 1.01 | S. cerevisiae deletion strains, locus YOR070C, strain gyp1, active compounds read low 0.975 | S. cerevisiae deletion strains, locus YOR080W, strain dia2, active compounds read low 0.999 | S. cerevisiae deletion strains, locus YOR083W, strain WHI5 (second series), active compounds read low 1.02 | S. cerevisiae deletion strains, locus YOR106W, strain vam3, active compounds read low 0.935 | S. cerevisiae deletion strains, locus YOR136W, strain idh2, active compounds read low 1.04 | S. cerevisiae deletion strains, locus YOR144C, strain elg1, active compounds read low 1.04 | S. cerevisiae deletion strains, locus YOR184W, strain ser1, active compounds read low 1.03 | S. cerevisiae deletion strains, locus YOR231W, strain MKK1, active compounds read low 0.992 | S. cerevisiae deletion strains, locus YOR265W, strain rbl2, active compounds read low 1.01 | S. cerevisiae deletion strains, locus YOR270C, strain vph1, active compounds read low 0.926 | S. cerevisiae deletion strains, locus YOR290C, strain snf2, active compounds read low 0.952 | S. cerevisiae deletion strains, locus YOR316C, strain cot1, active compounds read low 1.02 | S. cerevisiae deletion strains, locus YPL051W, strain arl3, active compounds read low 0.932 | S. cerevisiae deletion strains, locus YPL055C, strain LGE1, active compounds read low 1.01 and 0.999 | S. cerevisiae deletion strains, locus YPL078C, strain atp4, active compounds read low 0.943 | S. cerevisiae deletion strains, locus YPL106C, strain sse1, active compounds read low 0.987 | S. cerevisiae deletion strains, locus YPL240C, strain hsp82, active compounds read low 0.992 | S. cerevisiae deletion strains, locus YPL241C, strain CIN2, active compounds read low 1.01 | S. cerevisiae deletion strains, locus YPL256C, strain CLN2, active compounds read low 1.04 | S. cerevisiae deletion strains, locus YPR119W, strain clb2, active compounds read low 1.03 | S. cerevisiae deletion strains, locus YPR141C, strain kar3, active compounds read low 1.05 | S. cerevisiae deletion strains, locus YPR163C, strain tif3, active compounds read low 1.04 | S. cerevisiae deletion strains, locus YPR167C, strain met16, active compounds read low 1.03 | S. cerevisiae deletion strains, strain wtn01, active compounds read low 1.04 | S. cerevisiae strains, strain wild type, active compounds read low 1
